# Reference: PubChem BioAssay (NCATS)
# Records with an inconclusive call do not appear. Where a call stands in place of a potency, no number is given. A number with no mark means an inactive call. Activity calls are given as the source filed them. Calls come from the whole dose curve; as a rule, active = well fitted inhibition curve with a large enough effect; inconclusive = small, poorly fitted or top-dose-only effect; inactive = flat fitted curve, though single readings scatter.
# Assays:
# [1] = target: Luciferin 4-monooxygenase (Photinus pyralis) (UniProt P08659); experiment: Biochemical firefly luciferase enzyme assay for NPC (AID 624030);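 note: purified P. pyralis luciferase at 10 nM with luciferin and ATP substrate; nearly all actives have a fitted effect of over 70% in size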
# Luciferin 4-monooxygenase (Photinus pyralis), sequence (P08659 whole entry, looked up): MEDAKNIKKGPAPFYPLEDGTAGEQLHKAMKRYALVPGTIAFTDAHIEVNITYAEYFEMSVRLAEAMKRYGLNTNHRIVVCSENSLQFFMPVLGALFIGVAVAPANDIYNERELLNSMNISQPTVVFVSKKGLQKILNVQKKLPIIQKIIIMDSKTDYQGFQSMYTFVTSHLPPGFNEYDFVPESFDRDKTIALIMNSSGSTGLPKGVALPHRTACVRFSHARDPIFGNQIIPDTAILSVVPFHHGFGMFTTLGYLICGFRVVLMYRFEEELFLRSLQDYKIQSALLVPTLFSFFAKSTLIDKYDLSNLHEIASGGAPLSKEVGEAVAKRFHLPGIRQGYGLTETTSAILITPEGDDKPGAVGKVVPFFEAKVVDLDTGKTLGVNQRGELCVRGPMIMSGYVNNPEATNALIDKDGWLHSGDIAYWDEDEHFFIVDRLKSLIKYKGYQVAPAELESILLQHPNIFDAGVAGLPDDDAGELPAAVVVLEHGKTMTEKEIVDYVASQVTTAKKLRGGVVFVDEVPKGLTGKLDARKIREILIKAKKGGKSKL
# Outline: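 Purified P. pyralis luciferase at 10 nM in 50 mM Tris Acetate (final), luminescence read within 5 minutes of enzyme addition to compounds. Activity normalised to PTC124 versus DMSO; concentration-response curves classed by r2, magnitude and activity.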
# [2] = qHTS profiling for inhibitors of Plasmodium falciparum proliferation (AID 504749); note: potency is the fitted concentration of half-maximal effect; for all read-outs here: nearly all actives have a fitted effect of over 60% in size; conditions: P. falciparum in erythrocytes, SYBR Green DNA, 72 h; for activity, negative = inhibition: at 28.7 µM (top of the series)
# Outline: (§1)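 P. falciparum-infected erythrocytes (0.3% parasitemia, 2.5% hematocrit) incubated with compound 72 h at 37 C, 5% CO2. Parasite DNA detected by SYBR Green after lysis, overnight at room temperature; normalised to 0.29 uM artemisinin and DMSO.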
# AS120 = experiment: as above; conditions: P. falciparum in erythrocytes, SYBR Green DNA, 72 h; series mostly up to 28.7 µM
# Outline: as §1
# ATS189 = experiment: as above; conditions: P. falciparum in erythrocytes, SYBR Green DNA, 72 h; series mostly up to 28.7 µM
# Outline: as §1
# CP192 = experiment: as above; conditions: P. falciparum in erythrocytes, SYBR Green DNA, 72 h; series mostly up to 28.7 µM
# Outline: as §1
# CP201 = experiment: as above; conditions: P. falciparum in erythrocytes, SYBR Green DNA, 72 h; series mostly up to 28.7 µM
# Outline: as §1
# CP211 = experiment: as above; conditions: P. falciparum in erythrocytes, SYBR Green DNA, 72 h; series mostly up to 28.7 µM
# Outline: as §1
# CP237 = experiment: as above; conditions: P. falciparum in erythrocytes, SYBR Green DNA, 72 h; series mostly up to 28.7 µM
# Outline: as §1
# CP238 = experiment: as above; conditions: P. falciparum in erythrocytes, SYBR Green DNA, 72 h; series mostly up to 28.7 µM
# Outline: as §1
# CP262 = experiment: as above; conditions: P. falciparum in erythrocytes, SYBR Green DNA, 72 h; series mostly up to 28.7 µM
# Outline: as §1
# CP286 = experiment: as above; conditions: P. falciparum in erythrocytes, SYBR Green DNA, 72 h; series mostly up to 28.7 µM
# Outline: as §1
# CP315 = experiment: as above; conditions: P. falciparum in erythrocytes, SYBR Green DNA, 72 h; series mostly up to 28.7 µM
# Outline: as §1
# CP325 = experiment: as above; conditions: P. falciparum in erythrocytes, SYBR Green DNA, 72 h; series mostly up to 28.7 µM
# Outline: as §1
# DFO2036 = experiment: as above; conditions: P. falciparum in erythrocytes, SYBR Green DNA, 72 h; series mostly up to 28.7 µM
# Outline: as §1
# Dd2 = experiment: as above; conditions: P. falciparum in erythrocytes, SYBR Green DNA, 72 h; series mostly up to 28.7 µM
# Outline: as §1
# ECU = experiment: as above; conditions: P. falciparum in erythrocytes, SYBR Green DNA, 72 h; series mostly up to 28.7 µM
# Outline: as §1
# FAB9 = experiment: as above; conditions: P. falciparum in erythrocytes, SYBR Green DNA, 72 h; series mostly up to 28.7 µM
# Outline: as §1
# HB3 = experiment: as above; conditions: P. falciparum in erythrocytes, SYBR Green DNA, 72 h; series mostly up to 28.7 µM
# Outline: as §1
# N140 = experiment: as above; conditions: P. falciparum in erythrocytes, SYBR Green DNA, 72 h; series mostly up to 28.7 µM
# Outline: as §1
# PC49 = experiment: as above; conditions: P. falciparum in erythrocytes, SYBR Green DNA, 72 h; series mostly up to 28.7 µM
# Outline: as §1
compound,measurement,setting,value
CC(c1ncncc1F)[C@](O)(Cn1cncn1)c1ccc(F)cc1F (stereo partly drawn),Potency,[1],inactive
same,"activity, negative = inhibition",[2]; parasite line A,7.39%
same,"activity, negative = inhibition",[2]; parasite line B,-17.3%
same,Potency,AS120,inactive
same,Potency,ATS189,inactive
same,Potency,CP192,inactive
same,Potency,CP201,inactive
same,Potency,CP211,inactive
same,Potency,CP237,inactive
same,Potency,CP238,inactive
same,Potency,CP262,inactive
same,Potency,CP286,inactive
same,Potency,CP315,inactive
same,Potency,CP325,inactive
same,Potency,DFO2036,inactive
same,Potency,Dd2,inactive
same,Potency,ECU,inactive
same,Potency,FAB9,inactive
same,Potency,HB3,inactive
same,Potency,N140,inactive
same,Potency,PC49,inactive
CC(=O)NC[C@@H]1CN(c2ccc(N3CCOCC3)c(F)c2)C(=O)O1,Potency,[1],inactive
same,"activity, negative = inhibition",[2]; parasite line A,-12.2%
same,"activity, negative = inhibition",[2]; parasite line B,-9.57%
same,Potency,AS120,inactive
same,Potency,ATS189,inactive
same,Potency,CP192,inactive
same,Potency,CP201,inactive
same,Potency,CP211,inactive
same,Potency,CP237,inactive
same,Potency,CP238,inactive
same,Potency,CP262,inactive
same,Potency,CP286,inactive
same,Potency,CP315,inactive
same,Potency,CP325,inactive
same,Potency,DFO2036,inactive
same,Potency,Dd2,inactive
same,Potency,ECU,inactive
same,Potency,FAB9,inactive
same,Potency,HB3,inactive
same,Potency,N140,inactive
same,Potency,PC49,inactive
O=c1[nH]c(=O)n(C2C[C@H](O)[C@@H](CO)O2)cc1C(F)(F)F (stereo partly drawn),Potency,[1],inactive
same,"activity, negative = inhibition",[2]; parasite line A,-3.45%
same,"activity, negative = inhibition",[2]; parasite line B,-4.14%
same,Potency,AS120,inactive
same,Potency,ATS189,inactive
same,Potency,CP192,inactive
same,Potency,CP201,inactive
same,Potency,CP211,inactive
same,Potency,CP237,inactive
same,Potency,CP238,inactive
same,Potency,CP262,inactive
same,Potency,CP286,inactive
same,Potency,CP315,inactive
same,Potency,CP325,inactive
same,Potency,DFO2036,inactive
same,Potency,Dd2,inactive
same,Potency,ECU,inactive
same,Potency,FAB9,inactive
same,Potency,HB3,inactive
same,Potency,N140,inactive
same,Potency,PC49,inactive
COc1cc2c(cc1O)CCN[C@@]21CS[C@H]2c3c(OC(C)=O)c(C)c4c(c3C(COC1=O)N1C2C2c3c(cc(C)c(OC)c3O)CC([C@@H]1O)N2C)OCO4 (stereo partly drawn),Potency,[1],inactive
same,Potency,[2]; parasite line A,0.0009 µM (active)
same,Potency,[2]; parasite line B,0.0009 µM (active)
same,Potency,AS120,0.0009 µM (active)
same,Potency,ATS189,0.001 µM (active)
same,Potency,CP192,0.0015 µM (active)
same,Potency,CP201,0.0013 µM (active)
same,Potency,CP211,0.0005 µM (active)
same,Potency,CP237,0.0009 µM (active)
same,Potency,CP238,0.0009 µM (active)
same,Potency,CP262,0.0005 µM (active)
same,Potency,CP286,0.0003 µM (active)
same,Potency,CP315,0.0015 µM (active)
same,Potency,CP325,0.0005 µM (active)
same,Potency,DFO2036,0.0009 µM (active)
same,Potency,Dd2,0.001 µM (active)
same,Potency,ECU,0.0008 µM (active)
same,Potency,FAB9,0.001 µM (active)
same,Potency,HB3,0.0003 µM (active)
same,Potency,N140,0.001 µM (active)
same,Potency,PC49,0.0013 µM (active)
COC(=O)C1[C@@H](OC)C(OC(=O)COc2ccc(OC)cc2)C[C@@H]2CN3CCc4c([nH]c5cc(OC)ccc45)[C@H]3C[C@H]12 (stereo partly drawn),Potency,[1],inactive
same,Potency,AS120,11.2 µM (active)
same,Potency,ATS189,11.2 µM (active)
same,Potency,CP192,inactive
same,Potency,CP201,inactive
same,Potency,CP211,inactive
same,Potency,CP262,inactive
same,Potency,CP286,11.2 µM (active)
same,Potency,CP315,inactive
same,Potency,CP325,inactive
same,Potency,Dd2,10 µM (active)
same,Potency,HB3,12.6 µM (active)
same,Potency,N140,11.2 µM (active)
same,Potency,PC49,inactive
COc1cccc2c1C(=O)c1c(O)c3c(c(O)c1C2=O)C[C@@](O)(C(=O)CO)C[C@@H]3OC1CC(N)C(O)C(C)O1 (stereo partly drawn),Potency,[1],inactive
same,Potency,[2]; parasite line A,2 µM (active)
same,Potency,[2]; parasite line B,3.16 µM (active)
same,Potency,AS120,2.24 µM (active)
same,Potency,ATS189,2.51 µM (active)
same,Potency,CP192,1.9 µM (active)
same,Potency,CP201,3.79 µM (active)
same,Potency,CP211,1.69 µM (active)
same,Potency,CP237,0.891 µM (active)
same,Potency,CP238,2.24 µM (active)
same,Potency,CP262,2.39 µM (active)
same,Potency,CP286,0.398 µM (active)
same,Potency,CP315,6.75 µM (active)
same,Potency,CP325,3.79 µM (active)
same,Potency,DFO2036,2 µM (active)
same,Potency,Dd2,1.26 µM (active)
same,Potency,ECU,3.16 µM (active)
same,Potency,FAB9,3.16 µM (active)
same,Potency,HB3,2 µM (active)
same,Potency,N140,2.51 µM (active)
same,Potency,PC49,5.62 µM (active)
Cc1ccc(/C=C2/C(=O)C3(C)CCC2C3(C)C)cc1 (stereo not drawn),Potency,[1],inactive
same,"activity, negative = inhibition",[2]; parasite line A,14.8%
same,"activity, negative = inhibition",[2]; parasite line B,12%
same,Potency,AS120,inactive
same,Potency,ATS189,inactive
same,Potency,CP192,inactive
same,Potency,CP201,inactive
same,Potency,CP211,inactive
same,Potency,CP237,inactive
same,Potency,CP238,inactive
same,Potency,CP262,inactive
same,Potency,CP286,inactive
same,Potency,CP315,inactive
same,Potency,CP325,inactive
same,Potency,DFO2036,inactive
same,Potency,Dd2,inactive
same,Potency,ECU,inactive
same,Potency,FAB9,inactive
same,Potency,HB3,inactive
same,Potency,N140,inactive
same,Potency,PC49,inactive
Nc1nc2[nH]cc(CCc3ccc(C(=O)NC(CCC(=O)O)C(=O)O)cc3)c2c(=O)[nH]1 (stereo not drawn),Potency,[1],inactive
same,Potency,[2]; parasite line A,0.126 µM (active)
same,Potency,[2]; parasite line B,0.199 µM (active)
same,Potency,ATS189,0.224 µM (active)
same,Potency,CP192,9.53 µM (active)
same,Potency,CP211,3.79 µM (active)
same,Potency,CP237,0.0794 µM (active)
same,Potency,CP238,11.2 µM (active)
same,Potency,CP262,0.426 µM (active)
same,Potency,CP315,0.953 µM (active)
same,Potency,DFO2036,0.0631 µM (active)
same,Potency,Dd2,5.01 µM (active)
same,Potency,ECU,0.199 µM (active)
same,Potency,FAB9,0.316 µM (active)
same,Potency,HB3,0.0708 µM (active)
same,Potency,N140,3.16 µM (active)
same,Potency,PC49,0.562 µM (active)
O=c1ccn(C2OC(COP(=O)(O)OC3C(CO)OC(n4ccc(=O)[nH]c4=O)C3O)C(O)C2O)c(=O)[nH]1 (stereo not drawn),Potency,[1],inactive
same,"activity, negative = inhibition",[2]; parasite line A,0.515%
same,"activity, negative = inhibition",[2]; parasite line B,10.1%
same,Potency,AS120,inactive
same,Potency,ATS189,inactive
same,Potency,CP192,inactive
same,Potency,CP201,inactive
same,Potency,CP211,inactive
same,Potency,CP237,inactive
same,Potency,CP238,inactive
same,Potency,CP262,inactive
same,Potency,CP286,inactive
same,Potency,CP315,inactive
same,Potency,CP325,inactive
same,Potency,DFO2036,inactive
same,Potency,Dd2,inactive
same,Potency,ECU,inactive
same,Potency,FAB9,inactive
same,Potency,HB3,inactive
same,Potency,N140,inactive
same,Potency,PC49,inactive
